Unmarked numbers belong to inactive results. Records with an inconclusive call do not appear. The source made the active and inactive calls. Unless noted, calls come from the whole dose curve; as a rule, active = well fitted curve in the direction sought with a large enough effect; inconclusive = small, poorly fitted or top-dose-only effect, or another doubt; inactive = no such curve, though single readings can be large; an effect the other way counts as inactive or inconclusive. Bounds are passed on as bounds.

Test [1] addresses Lysosomal acid glucosylceramidase (Homo sapiens) (UniProt P04062). Kind of test: Glucocerebrosidase-p2 (AID 348; in the data active = potency below about 10 µM; note: potency is the fitted concentration of half-maximal effect). The following applies: purified GBA, blue fluorogenic substrate, 40 min. The gist of the method: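 Normal human glucocerebrosidase (0.2 nM) with blue fluorogenic substrate (80 uM final) in citrate/phosphate pH 5.9 with 10mM sodium taurocholate, 0.01% tween-20; 40 min RT, NaOH/glycine stop; fluorescence Ex 365/Em 440; AC50 from a titration from 0.6 nM upwards.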

Test [2] can be described thus: AP1 Signaling Pathway (AID 357; active = well fitted curve in either direction with a large enough effect, not every such curve was filed as active; note: % is set by controls: 0 for no effect and ±100 for the full control effect). The following applies: ME-180 AP-1-bla reporter, EGF-induced, beta-lactamase ratio, 5 h; at 7.69 µM (top of the series) unless noted. The gist of the method:
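AP-1-bla ME-180 cells with beta-lactamase reporter under AP-1 response element, stimulated with EC50 EGF; compounds titrated, 5 hours at 37 degrees Celsius. CCF4 read at 460/530 nm ratio; positive and negative modulators judged by AC50.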

Test [3] in a line: Stat Signaling Pathway (AID 446; active = well fitted curve in either direction with a large enough effect, not every such curve was filed as active;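 note: ME-180 cervical cancer cells given 40 pM IL-6 alongside compound; SIE-controlled beta-lactamase reporter measured as 460/530 nm FRET emission ratio; % is set by controls: 0 for no effect and ±100 for the full control effect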). The following applies: ME-180 SIE beta-lactamase reporter, IL-6 stimulated, 5 h; at 7.69 µM (top of the series) unless noted. The gist of the method: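 FRET read-out (405 nm excitation, 460/530 nm emission) of a beta-lactamase reporter under a STAT-inducible element in ME-180 cervical carcinoma cells. Cells with compound receive 40 pM IL-6 for 5 h. Values are normalised to AC90 stimulation and AC90 JAK-inhibitor controls.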

Test [4] deals with Glucocorticoid receptor (Homo sapiens) (UniProt P04150). Kind of test: GR-GFP Redistribution (AID 450;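 active = compounds whose dose series gives a full or clear partial fitted curve of increased nuclear translocation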; note: potency is the fitted concentration of half-maximal effect). The following applies: U2OS GR-GFP nuclear translocation, laser cytometry, 2 h.
The target is the same in test [5]. Kind of test: GR-EFC Redistribution (AID 451; calls by dose curve; note: potency is the fitted concentration of half-maximal effect). The following applies: CHO-K1 GR-EFC translocation, beta-gal luminescence, 2 h. The method, boiled down: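 CHO-K1 cells expressing nuclear EA and GR-ED fragments of b-gal; compounds titrated up to 46 uM final, 2 h at 37 C. GR nuclear translocation read as complemented b-gal luminescence after 1 h RT detection.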
The target of test [6] is Mitogen-activated protein kinase 10 (Mus musculus) (UniProt Q61831). In words: JNK3 AlphaScreen Assay (AID 530; active = well fitted curve in either direction with a large enough effect, not every such curve was filed as active;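 note: kinase came from lysate of stimulated human HepG2 cells; signal reports phosphorylation of biotinylated GST-cJun 1-79 at Ser73 with 10 µM ATP; % is set by controls: 0 for no effect and ±100 for the full control effect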). The following applies: JNK3 lysate, c-Jun phosphorylation; series mostly up to 57.1 µM. The method, boiled down: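 Activity was read by AlphaScreen after JNK3-containing HepG2 lysate (cytokine pre-activated) phosphorylated biotinylated GST-cJun with 10 uM ATP at room temperature. Phospho-Ser73 cJun antibody with Protein-A acceptor beads provided detection.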
In general terms: In Alpha technology, singlet oxygen from a donor bead excites a nearby acceptor bead.

In test [7] the target is 3',5'-cyclic-AMP phosphodiesterase 4B (Homo sapiens) (UniProt Q07343). Kind of test: qHTS Assay for Inhibitors of PDE-IV (AID 607; active = well fitted activation curve with a large enough effect in the main read-out, with a control signal flat, not every such curve was filed as active; note: % of control where 0% means no effect). The following applies: HEK293 ACTOne CNG channel cells, membrane potential fluorescence; series mostly up to 22.9 µM. The method, boiled down:
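Cell-based read-out of cAMP via a modified cyclic nucleotide-gated channel and membrane potential dye (535/590 nm) in HEK293 cells expressing PDE4 endogenously. Compounds tested up to 22.9 uM final; 100 uM RO 20-1724 reference.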
In general terms: In qHTS, concentration-response curves come from the screen itself.

Test [8] in a line: qHTS Assay for Identification of Small Molecule Agonists for Hypoxia Response Element Signaling Pathway (AID 914; active = well fitted activation curve with a large enough effect in the signal ratio, with a control signal flat, not every such curve was filed as active; the % refers to the signal ratio; note: % of control where 0% means no effect). The following applies: ME-180 (cervical carcinoma) HRE-bla reporter, beta-lactamase ratio, CoCl2, 17 h; activation: hits give high values. The method, boiled down:
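Compounds in a titration series were added to ME-180 reporter cells alongside an EC50 level of CoCl2. After 17 hours, beta-lactamase activity was read as the 460nm/530nm emission ratio of CCF4, giving AC50 values.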

The target of test [9] is Dual specificity protein kinase CLK4 (Homo sapiens) (UniProt Q9HAZ1). Kind of test: qHTS Assay for Inhibitors of CDC-like Kinase 4 (Kinase-Glo Assay) (AID 1770). Note: nearly all actives have a fitted effect of over 65% in size. Note: potency is the fitted concentration of half-maximal effect. The following applies: recombinant Clk4, Kinase-Glo ATP depletion luminescence; series mostly up to 66.7 µM. The gist of the method: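 25 nM Clk4 with 100 uM RS repeat peptide and 1 uM ATP (final) in Tris pH7.5, 10 mM MgCl2, 4.5 h at room temperature. Remaining ATP measured by Kinase-Glo luciferase luminescence.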

For test [10] the target is unchanged. Kind of test: qHTS Assay for Inhibitors of CDC-like Kinase 4 (ADP-Glo Assay) (AID 1771). Note: nearly all actives have a fitted effect of over 70% in size. Note: potency is the fitted concentration of half-maximal effect. To be noted: recombinant CLK4, ADP-Glo luminescence; series mostly up to 80 µM. The gist of the method:
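Compounds are pin-transferred onto substrate mix (100 uM RS peptide, 1 uM ATP), then 25 nM Clk4 is added. After 1 hr at room temperature, ADP-Glo reagent runs 45 min, detection reagent 30 min, then luminescence is read.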

Test [11] deals with Ubiquitin carboxyl-terminal hydrolase 1 (Homo sapiens) (UniProt O94782). Kind of test: Inhibitors of USP1/UAF1: Pilot qHTS (AID 504865). Note: nearly all actives have a fitted effect of over 35% in size. Note: potency is the fitted concentration of half-maximal effect. The following applies: purified USP1/UAF1, Ub-rhodamine cleavage fluorescence; series mostly up to 54.9 µM. The method, boiled down:
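USP1/UAF1 complex at 1 nM preincubated 15 min at room temperature with compound, then Ub-Rho substrate added at 150 nM final. Fluorescence (480/540 nm) read kinetically in 50 mM HEPES pH 7.8, 0.5 mM EDTA, 1 mM TCEP, 0.1 mg/ml BSA, 0.01% Tween-20.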

Test [12] can be described thus: Primary qHTS for small molecule stabilizers of the endoplasmic reticulum resident proteome: Secreted ER Calcium Modulated Protein (SERCaMP) assay (AID 1508630). Note: % is set by controls: 0 for no effect and ±100 for the full control effect. The following applies: SH-SY5Y GLuc-SERCaMP (Gaussia luciferase released on ER calcium loss) secretion, thapsigargin, luminescence; series mostly up to 38.4 µM. The method, boiled down:
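The SH-SY5Y reporter protocol was run at 3 concentrations up to 38.3 uM (primary) or 11 concentrations (follow-up): 16 h compound, 100 nM thapsigargin for 4 h, then extracellular luciferase luminescence.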

Test [13] deals with Cytochrome P450 1A2 (Homo sapiens) (UniProt P05177). In words: p450-cyp1a2 (AID 410; calls by dose curve; note: potency is the fitted concentration of half-maximal effect). The following applies: recombinant CYP1A2, luciferin-ME demethylation, luminescence; series mostly up to 57 µM. The method, boiled down: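 O-Demethylation of luciferin 6' methyl ether by human CYP1A2 is monitored as luciferase luminescence. Substrate sits at Km (100uM); enzyme is 20nM. Values are scaled to 57 uM furafylline as maximal inhibition.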

Test [14] in a line: NFAT Signaling Pathway (AID 444; active = well fitted curve in either direction with a large enough effect, not every such curve was filed as active). To be noted: Jurkat NFAT-bla M1, carbachol, beta-lactamase ratio, 5 h; at 7.69 µM (top of the series) unless noted. The gist of the method:
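Jurkat cells with NFAT-driven β-lactamase reporter and co-expressed M1 receptor, stimulated with carbachol (final 1 uM, ~EC50), compound titration, 5 h at 37 °C. CCF4 loaded 1 h at RT; 460/530 nm ratio gave %activity and AC50.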

For test [15], the target named is Cytochrome P450 3A4 (Homo sapiens) (UniProt P08684). Kind of test: qHTS Assay for Inhibitors and Substrates of Cytochrome P450 3A4 (AID 884). Note: potency is the fitted concentration of half-maximal effect; nearly all actives have a fitted effect of over 50% in size. The following applies: recombinant CYP3A4, Luciferin-PPXE luminescence; series mostly up to 57.1 µM. The method, boiled down: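 Luminescent readout of luciferin produced by CYP3A4 (20 nM) dealkylation of Luciferin-PPXE, 25 uM (its KM). NADPH-driven reaction ran 60 min at RT after 10 min compound preincubation; data scaled to 57 uM ketoconazole as 100% inhibition.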

Test [16] has the same target. Kind of test: qHTS Assay for Activators of Cytochrome P450 3A4 (AID 885). Note: nearly all actives have a fitted effect of over 65% in size. The following applies: recombinant CYP3A4, Luciferin-PPXE luminescence, 60 min; series mostly up to 57.1 µM. The method, boiled down: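 Luminescent readout of luciferin formed from 25 uM Luciferin-PPXE (KM level) by 20 nM CYP3A4 in 200 mM KPO4, with 60 min NADPH-driven reaction at room temperature after 10 min compound exposure. Ketoconazole (57 uM) defined 100% inhibition.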

The target in test [17] is Cytochrome P450 2D6 (Homo sapiens) (UniProt P10635). Kind of test: qHTS Assay for Inhibitors and Substrates of Cytochrome P450 2D6 (AID 891). Note: potency is the fitted concentration of half-maximal effect; nearly all actives have a fitted effect of over 60% in size. The following applies: recombinant CYP2D6, luciferin-ME EGE luminescence; series mostly up to 57.1 µM. The method, boiled down:
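Luminescent read-out of luciferin formed by 5 nM human CYP2D6 demethylating 30 uM Luciferin-ME EGE (Km level) over 60 min at room temperature after NADPH regeneration addition. Data normalized to full inhibition by 1.43 uM quinidine.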

Test [18] deals with Cytochrome P450 2C19 (Homo sapiens) (UniProt P33261). Kind of test: qHTS Assay for Inhibitors and Substrates of Cytochrome P450 2C19 (AID 899). Note: potency is the fitted concentration of half-maximal effect; nearly all actives have a fitted effect of over 60% in size. To be noted: recombinant CYP2C19, luciferin-H EGE luminescence; series mostly up to 57.1 µM. The gist of the method: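 Luminescent read-out of luciferin formed from Luciferin-H EGE (10uM, equal to KM). Enzyme 5nM in 50mM KPO4; compound added, 10 min at 37C, then NADPH regenerating system for 60 min at 37C. Full inhibition defined by 57uM ketoconazole.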
Chain of Cytochrome P450 2C19 (Homo sapiens) (P33261 whole entry, looked up): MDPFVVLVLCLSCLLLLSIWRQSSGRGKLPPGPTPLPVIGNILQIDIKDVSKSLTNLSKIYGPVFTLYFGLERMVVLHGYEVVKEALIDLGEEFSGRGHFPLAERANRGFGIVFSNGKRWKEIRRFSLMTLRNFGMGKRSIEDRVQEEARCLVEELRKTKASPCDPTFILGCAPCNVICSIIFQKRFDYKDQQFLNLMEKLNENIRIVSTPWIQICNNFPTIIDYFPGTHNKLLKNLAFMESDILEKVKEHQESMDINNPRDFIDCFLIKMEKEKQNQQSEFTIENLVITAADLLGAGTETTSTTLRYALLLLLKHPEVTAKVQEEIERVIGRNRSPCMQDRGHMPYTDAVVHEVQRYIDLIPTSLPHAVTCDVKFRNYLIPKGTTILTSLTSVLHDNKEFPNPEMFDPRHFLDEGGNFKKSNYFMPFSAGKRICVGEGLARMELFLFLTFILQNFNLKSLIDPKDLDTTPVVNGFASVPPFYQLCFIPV

Chain of Dual specificity protein kinase CLK4 (Homo sapiens) (Q9HAZ1 whole entry, looked up): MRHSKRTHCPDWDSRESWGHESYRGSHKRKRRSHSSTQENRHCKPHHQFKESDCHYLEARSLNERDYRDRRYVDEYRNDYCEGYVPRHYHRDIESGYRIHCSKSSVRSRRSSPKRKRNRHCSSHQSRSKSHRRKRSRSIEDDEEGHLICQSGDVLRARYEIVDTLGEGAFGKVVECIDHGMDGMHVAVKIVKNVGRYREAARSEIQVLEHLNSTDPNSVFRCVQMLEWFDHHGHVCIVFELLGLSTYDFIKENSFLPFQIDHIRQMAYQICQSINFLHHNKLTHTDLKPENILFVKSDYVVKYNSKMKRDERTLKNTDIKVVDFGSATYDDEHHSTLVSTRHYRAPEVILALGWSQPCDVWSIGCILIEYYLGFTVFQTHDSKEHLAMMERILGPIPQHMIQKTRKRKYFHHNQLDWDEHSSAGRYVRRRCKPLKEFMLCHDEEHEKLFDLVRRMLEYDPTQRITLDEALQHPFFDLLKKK
Chain of Cytochrome P450 3A4 (Homo sapiens) (P08684 whole entry, looked up): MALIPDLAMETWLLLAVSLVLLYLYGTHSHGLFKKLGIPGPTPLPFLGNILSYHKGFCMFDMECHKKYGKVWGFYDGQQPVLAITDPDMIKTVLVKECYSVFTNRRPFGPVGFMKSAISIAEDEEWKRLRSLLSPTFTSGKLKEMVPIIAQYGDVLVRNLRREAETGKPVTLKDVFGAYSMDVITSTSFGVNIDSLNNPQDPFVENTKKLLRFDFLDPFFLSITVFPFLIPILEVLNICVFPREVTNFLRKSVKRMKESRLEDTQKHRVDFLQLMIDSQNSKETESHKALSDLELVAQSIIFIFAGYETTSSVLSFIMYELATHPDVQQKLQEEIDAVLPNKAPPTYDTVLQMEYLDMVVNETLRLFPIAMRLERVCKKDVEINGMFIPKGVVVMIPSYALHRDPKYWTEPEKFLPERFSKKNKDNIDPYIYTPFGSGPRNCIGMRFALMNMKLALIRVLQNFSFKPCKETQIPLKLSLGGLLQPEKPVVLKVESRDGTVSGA
Chain of Lysosomal acid glucosylceramidase (Homo sapiens) (P04062 whole entry, looked up): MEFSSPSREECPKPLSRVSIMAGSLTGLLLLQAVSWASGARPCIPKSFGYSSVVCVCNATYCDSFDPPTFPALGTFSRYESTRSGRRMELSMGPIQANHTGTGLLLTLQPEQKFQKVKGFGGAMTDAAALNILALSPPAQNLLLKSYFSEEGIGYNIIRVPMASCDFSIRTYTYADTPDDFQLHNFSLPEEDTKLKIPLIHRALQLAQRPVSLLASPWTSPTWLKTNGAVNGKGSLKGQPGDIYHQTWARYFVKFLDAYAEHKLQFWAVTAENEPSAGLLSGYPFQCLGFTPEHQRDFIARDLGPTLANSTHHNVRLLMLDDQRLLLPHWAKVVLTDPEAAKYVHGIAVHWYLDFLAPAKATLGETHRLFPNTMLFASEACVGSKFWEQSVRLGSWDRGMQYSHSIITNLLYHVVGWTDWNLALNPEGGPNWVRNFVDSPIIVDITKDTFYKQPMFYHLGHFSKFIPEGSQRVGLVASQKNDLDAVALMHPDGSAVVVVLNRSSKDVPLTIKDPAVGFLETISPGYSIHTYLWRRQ
Chain of 3',5'-cyclic-AMP phosphodiesterase 4B (Homo sapiens) (Q07343 whole entry, looked up): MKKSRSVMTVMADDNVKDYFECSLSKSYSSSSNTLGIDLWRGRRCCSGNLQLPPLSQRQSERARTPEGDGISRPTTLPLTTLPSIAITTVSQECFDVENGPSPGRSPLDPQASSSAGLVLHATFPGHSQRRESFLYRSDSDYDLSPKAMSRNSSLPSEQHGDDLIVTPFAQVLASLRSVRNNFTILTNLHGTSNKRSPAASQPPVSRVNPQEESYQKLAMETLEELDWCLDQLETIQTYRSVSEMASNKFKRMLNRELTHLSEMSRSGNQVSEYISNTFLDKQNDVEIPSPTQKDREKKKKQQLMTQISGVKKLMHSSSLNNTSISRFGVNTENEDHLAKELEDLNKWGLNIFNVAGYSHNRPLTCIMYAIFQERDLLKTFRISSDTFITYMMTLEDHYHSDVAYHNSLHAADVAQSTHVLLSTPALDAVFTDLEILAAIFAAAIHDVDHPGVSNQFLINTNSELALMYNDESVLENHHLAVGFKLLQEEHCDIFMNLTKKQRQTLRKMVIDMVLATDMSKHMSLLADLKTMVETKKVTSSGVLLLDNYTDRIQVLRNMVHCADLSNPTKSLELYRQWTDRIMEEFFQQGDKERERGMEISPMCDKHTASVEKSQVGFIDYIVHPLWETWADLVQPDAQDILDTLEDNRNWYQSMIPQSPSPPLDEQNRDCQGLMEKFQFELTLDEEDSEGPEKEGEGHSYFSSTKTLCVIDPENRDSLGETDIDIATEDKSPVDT
Chain of Ubiquitin carboxyl-terminal hydrolase 1 (Homo sapiens) (O94782 whole entry, looked up): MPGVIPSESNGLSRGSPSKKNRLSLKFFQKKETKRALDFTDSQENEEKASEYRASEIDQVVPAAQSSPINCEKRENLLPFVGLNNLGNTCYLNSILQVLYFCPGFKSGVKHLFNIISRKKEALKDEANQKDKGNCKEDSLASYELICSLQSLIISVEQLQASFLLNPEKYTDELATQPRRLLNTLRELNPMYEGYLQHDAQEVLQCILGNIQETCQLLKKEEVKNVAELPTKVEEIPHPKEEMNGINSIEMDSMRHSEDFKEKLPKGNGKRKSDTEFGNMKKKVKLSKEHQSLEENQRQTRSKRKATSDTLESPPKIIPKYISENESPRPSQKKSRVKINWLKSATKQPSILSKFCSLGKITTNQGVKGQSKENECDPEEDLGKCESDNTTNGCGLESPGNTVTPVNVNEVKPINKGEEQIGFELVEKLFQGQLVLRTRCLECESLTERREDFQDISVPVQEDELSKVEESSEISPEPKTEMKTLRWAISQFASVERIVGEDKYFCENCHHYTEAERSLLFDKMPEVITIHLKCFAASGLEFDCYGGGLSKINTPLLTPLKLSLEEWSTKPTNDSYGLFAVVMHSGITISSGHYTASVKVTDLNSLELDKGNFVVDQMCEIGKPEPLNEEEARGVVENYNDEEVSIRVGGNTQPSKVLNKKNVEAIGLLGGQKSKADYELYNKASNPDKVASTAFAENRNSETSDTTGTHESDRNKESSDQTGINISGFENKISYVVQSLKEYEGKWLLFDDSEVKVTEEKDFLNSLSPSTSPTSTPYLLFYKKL
Chain of Cytochrome P450 1A2 (Homo sapiens) (P05177 whole entry, looked up): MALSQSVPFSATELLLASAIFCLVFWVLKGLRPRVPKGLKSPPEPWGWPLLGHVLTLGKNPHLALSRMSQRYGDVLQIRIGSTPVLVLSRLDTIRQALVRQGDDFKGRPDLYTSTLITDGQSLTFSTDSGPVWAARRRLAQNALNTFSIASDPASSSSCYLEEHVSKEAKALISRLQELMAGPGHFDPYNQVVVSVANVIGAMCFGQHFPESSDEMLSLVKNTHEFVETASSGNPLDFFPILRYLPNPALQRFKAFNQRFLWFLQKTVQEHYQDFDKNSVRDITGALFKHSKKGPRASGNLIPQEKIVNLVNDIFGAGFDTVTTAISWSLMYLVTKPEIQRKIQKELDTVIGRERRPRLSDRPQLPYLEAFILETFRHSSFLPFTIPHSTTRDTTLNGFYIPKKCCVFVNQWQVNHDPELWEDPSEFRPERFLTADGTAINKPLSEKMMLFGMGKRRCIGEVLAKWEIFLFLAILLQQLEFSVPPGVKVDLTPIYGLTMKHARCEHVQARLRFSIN
Chain of Glucocorticoid receptor (Homo sapiens) (P04150 whole entry, looked up, the tested form may be a part): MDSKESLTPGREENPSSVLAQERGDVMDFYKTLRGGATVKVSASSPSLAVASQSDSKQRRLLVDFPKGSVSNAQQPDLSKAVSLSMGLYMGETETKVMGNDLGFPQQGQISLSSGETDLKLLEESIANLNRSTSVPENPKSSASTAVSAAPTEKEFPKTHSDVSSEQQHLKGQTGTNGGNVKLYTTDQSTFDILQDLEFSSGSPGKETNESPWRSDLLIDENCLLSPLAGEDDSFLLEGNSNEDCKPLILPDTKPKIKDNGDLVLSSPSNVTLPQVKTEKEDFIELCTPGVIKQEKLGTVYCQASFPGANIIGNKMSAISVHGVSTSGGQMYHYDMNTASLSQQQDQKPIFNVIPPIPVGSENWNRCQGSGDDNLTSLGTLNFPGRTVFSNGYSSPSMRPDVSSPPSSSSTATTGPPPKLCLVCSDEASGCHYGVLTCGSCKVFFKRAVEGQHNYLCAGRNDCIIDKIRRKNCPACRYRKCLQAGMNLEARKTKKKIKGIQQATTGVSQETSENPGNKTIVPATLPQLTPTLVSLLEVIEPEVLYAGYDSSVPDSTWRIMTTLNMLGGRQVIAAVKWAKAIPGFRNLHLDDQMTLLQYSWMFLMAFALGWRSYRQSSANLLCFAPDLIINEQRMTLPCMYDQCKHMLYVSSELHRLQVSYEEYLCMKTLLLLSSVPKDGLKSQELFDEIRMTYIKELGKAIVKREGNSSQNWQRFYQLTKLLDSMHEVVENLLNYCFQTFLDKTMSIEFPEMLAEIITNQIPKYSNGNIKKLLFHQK

As to `CN(C)c1ccc(-c2ccc3ncnc(N(C)Cc4ccco4)c3c2)cc1`, the Potency in test [1] is more than 11.4 µM; in [4] it was more than 46 µM; in test [5] it was more than 46 µM; in test [9], 8.91 µM (active); in [10], 7.08 µM (active). For the same molecule, in test [2], the activity change, negative = inhibition is -28.7%. In addition, the activity, negative = inhibition in [3] was -0.793%. The Potency result in test [6], in test [7] and in test [11] was “inactive” in each case. In test [8], the activation was -3.37%. For the same molecule, the outcome in test [12] was inactive.

Turning to `COc1ccc(CNc2ncncc2-c2cccc(C#N)c2)c(OC)c1`, the Potency in test [1] is more than 11.4 µM; in [13], 7.94 µM (active); in test [4], more than 46 µM; in test [5] it was more than 46 µM; in test [15], 0.316 µM (active); in test [17] it was 5.01 µM (active). Moreover, the Potency is 5.01 µM (active) in test [18], 28.2 µM (active) in test [9] and 35.5 µM (active) in test [10]. Also, the activity change, negative = inhibition was -5.26% in [2] and 13.9% in test [14]. Besides, in test [3], the activity, negative = inhibition was 8.97%. The Potency result in test [6], in test [16] and in test [11] was “inactive” in each case. Besides, the result in test [12] was inactive.

Turning to `CC(=O)NCCNc1ncnc2ccc(-c3ccccc3C#N)cc12`, the Potency in test [1] is more than 11.4 µM; in test [13] it was 3.98 µM (active); in [4], more than 46 µM; in test [5], more than 46 µM; in test [9], 14.1 µM (active); in [10] it was 14.1 µM (active). In addition, in test [2], the activity change, negative = inhibition is -5.09%. For the same molecule, the activity, negative = inhibition in [3] is 6.69%. For the same molecule, the Potency entry in test [6], in test [7], in test [16] and in [11] was “inactive” throughout. Moreover, the outcome in test [12] was inactive.

With `COc1cccc(-c2nc(N(C)Cc3ccco3)c3ccccc3n2)c1`, the Potency in test [1] is more than 11.4 µM; in test [4] it was more than 46 µM; in [5], more than 46 µM; in [17], 5.01 µM (active); in [9], 12.6 µM (active); in test [10], 12.6 µM (active). Besides, in [2], the activity change, negative = inhibition was -7.73%. For the same molecule, the activity, negative = inhibition in [3] was -9.79%. In addition, the Potency result in test [6] and in test [16] was “inactive” in each case. Besides, the result in test [12] was inactive.

For the molecule `COc1cccc(-c2nc(NCc3cccs3)c3ccccc3n2)c1`, the Potency was more than 11.4 µM in test [1]; 0.316 µM (active) in [13]; more than 46 µM in [4]; more than 46 µM in test [5]; 3.16 µM (active) in test [15]; 3.16 µM (active) in test [18]. Moreover, the Potency in test [9] was 17.8 µM (active); in test [10] it was 15.8 µM (active); in [11] it was 20 µM (active). Also, the activity change, negative = inhibition is 9.31% in test [2] and -22.6% in [14]. The activity, negative = inhibition in test [3] was -12.6%. Moreover, the Potency result in test [6] and in [16] was “inactive” each time. Also, the result in test [12] was inactive.

Consider `COCCn1c(=O)c(C)nc2cnc(N3CCOCC3)nc21`, for which the Potency was more than 11.4 µM in [1], more than 9.22 µM in test [4] and more than 46 µM in test [5]. In addition, the values for the activity change, negative = inhibition in [2] and in test [14] were -1.95% and -1.73%, respectively. Also, in test [3], the activity, negative = inhibition is -12.9%. The Potency result in test [6], in test [7], in test [9], in [10] and in test [11] was “inactive” each time. In addition, the outcome in test [12] was inactive.

Take `CN1CCN(c2ccnc(-c3cccnc3)n2)CC1`: the Potency is more than 11.4 µM in test [1]; more than 46 µM in test [4]; more than 46 µM in test [5]; 25.1 µM (active) in test [9]; 15.8 µM (active) in test [10]. Besides, the activity change, negative = inhibition was -0.185% in test [2] and 0.489% in [14]. The activity, negative = inhibition in [3] was 12.4%. The Potency entry in test [6], in test [7] and in [11] was “inactive” in each case. The outcome in test [12] was inactive.

Source of the values: PubChem BioAssay (NCATS).
